Screening data deposited in PubChem by several laboratories.
A selection: hits, their analogues and other compounds. The true share with any hit is near 2.1%.
CHT allo act: CHT positive allosteric modulators, primary screen, cell-based, membrane potential dye, choline EC20 | CHT-expressing cells; stronger effect = higher value; LV-AA mutant CHT in HEK293 cells | B-score at 10 µM | 310,000 compounds, 0.49% hits | AID 488977, 2010;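 active = initial fluorescence not abnormally high and integrated response B-score, plate-corrected, over 3 SD above library mean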
Target sequence (Q9GZV3 whole entry, looked up): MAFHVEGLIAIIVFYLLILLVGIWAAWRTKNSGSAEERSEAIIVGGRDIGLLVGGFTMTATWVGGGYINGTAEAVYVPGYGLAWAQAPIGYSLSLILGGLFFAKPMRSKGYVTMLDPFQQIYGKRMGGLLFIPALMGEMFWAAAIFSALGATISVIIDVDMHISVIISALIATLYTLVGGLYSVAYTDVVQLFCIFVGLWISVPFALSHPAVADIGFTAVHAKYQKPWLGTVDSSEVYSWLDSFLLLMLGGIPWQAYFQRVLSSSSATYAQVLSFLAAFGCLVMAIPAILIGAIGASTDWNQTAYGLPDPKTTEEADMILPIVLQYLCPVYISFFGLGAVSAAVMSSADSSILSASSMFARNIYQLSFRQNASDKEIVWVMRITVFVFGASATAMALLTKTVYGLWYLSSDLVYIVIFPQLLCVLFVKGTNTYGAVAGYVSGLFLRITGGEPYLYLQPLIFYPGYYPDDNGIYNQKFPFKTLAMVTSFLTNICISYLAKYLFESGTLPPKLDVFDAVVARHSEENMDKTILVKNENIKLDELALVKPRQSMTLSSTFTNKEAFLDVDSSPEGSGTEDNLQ
EP2 mod: EP2 receptor modulators, cAMP readout, primary screen, cell-based, HTRF cAMP, PGE2 stimulation. Prostaglandin E2 receptor EP2 subtype (Homo sapiens), P43116. EP2-expressing cells, cAMP HTRF FRET, PGE2 co-stimulation. induction, % at 25 µM. 260,000 compounds, 0.83% hits. AID 940, 2007;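 active = compounds whose cAMP rise, as percent of the full-agonist control response, exceeds 60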;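 note: rat C6 glioma line stably carrying human EP2 under a CMV promoter; the protocol text gives 20 µM as final concentration; 100% = response of wells given 1 µM PGE2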
CHT inh: inhibitors of human choline transporter CHT. CHT-expressing cells, membrane potential dye, choline response; stronger effect = lower value. B-score at 10 µM. 310,000 compounds, 0.86% hits. AID 488975, 2010;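 active = B-score over 3 SD under the library average, and starting fluorescence ratio not unusually high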;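 note: choline stimulus applied at its EC90 after an EC20 pre-addition; B-score computed on integrated fluorescence ratio after choline addition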
PGE2 EP2 inh: human EP2 receptor antagonists, primary screen, TR-FRET cAMP, C6 glioma cells. Prostaglandin E2 receptor EP2 subtype (Homo sapiens), P43116. C6 glioma cells expressing human EP2; cells stimulated with saturating PGE2. inhibition, % at 25 µM. 260,000 compounds, 0.52% hits;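 active = percent inhibition above 40 after rounding to a whole number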;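 note: rat C6 glioma host cells with rolipram phosphodiesterase inhibitor present; the protocol text gives 20 µM as final concentration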
CHT act confirm: CHT activators, confirmation, cell-based, membrane potential dye, duplicate | AID 504833, 2011 | shares compounds with CHT allo act | activation, % at 10 µM | CHT-expressing cells, membrane potential dye fluorescence (FDSS); % of choline EC20–EC90 response window; HEK293 expressing CHT LV-AA mutant; choline added at its EC20 | 2,500 compounds, 91% hits;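 active = primary screen active, with duplicate mean activation above negative control mean plus 3 SD, cut at about 11% in these data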
HEK293 MP dye: membrane potential response in parental HEK293 cells, counter-screen for CHT activator project, cell-based, membrane potential dye; ratio readout change at 10 µM, hits read low; membrane potential dye fluorescence (FDSS); measured after EC20 choline addition; AID 623908, 2012; shares compounds with CHT allo act; 2,500 compounds, 62% hits;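 active = duplicate-averaged ratio beyond 3 SD from buffer wells, up or down, though filed actives are nearly all decreases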
Numbers without * were called inactive; i = inactive; . = no result shown.

SMILES	CHT allo act	EP2 mod	CHT inh	PGE2 EP2 inh	CHT act confirm	HEK293 MP dye
CSc1nnc2c(n1)OC(C)=Nc1ccccc1-2	i	-3.4	i	9.9	40.7*	-40.6*
COc1ccc2c(c1)sc(N)[n+]2Cc1cc(C)cc2cccnc12	9.55*	26.4	i	4.8	54.1*	-37.7*
Nc1c2c(nc3ccn(Cc4ccccc4)c(=O)c13)CCC2	6.98*	.	i	16.6	54.0*	-50.2*
CCN(CC)CCNS(=O)(=O)c1ccc2c3c(cccc13)C(=O)N2	7.43*	-45.6	i	18.2	72.9*	-74.4*
O=C(NCCc1csc(-c2ccccc2)n1)c1cccs1	i	-39.4	i	9.4	.	.
CCOc1nc(N=C(N)N)nc2c(C)cccc12	6.61*	-1.7	i	.	53.9*	-60.2*
COc1ccc(Cl)cc1C(=O)N1CCC2(CC1)CC(=O)c1ccccc1O2	9.62*	.	i	.	4.2	i
C=CCn1cc(-c2ccc(Cl)cc2)cc(C#N)c1=O	i	-9.9	i	4.8	.	.
COc1ccc2c(c1)c(C)cc[n+]2Cc1ccccc1	6.73*	.	i	.	73.5*	-67.4*
COc1cc(/C=N/N2CCN(C3c4ccccc4-c4ccccc43)CC2)ccc1O	i	54.6	i	10.3	.	.
CCOc1ccccc1NC(=O)CSc1nc2ccccc2nc1N1CCOCC1	i	.	i	.	.	.
Cc1cc2ccccc2n2c(SCC(=O)NNC(=O)c3ccc(Cl)cc3)nnc12	.	-41.1	.	10.8	.	.
Cc1cc(Cl)ccc1OCC(=O)Nc1cccc(NC(=O)c2cccs2)c1	.	-45.5	.	6.0	.	.
COc1cccc(/C=N/NC(=O)c2ccc(COc3ccc(Cl)cc3Cl)o2)c1	i	-35.0	i	17.9	.	.
CN1CCN(S(=O)(=O)c2ccc3c4c(cccc24)C(=O)N3)CC1	10.1*	21.6	i	11.9	84.0*	-85.5*
CCOc1cccc(NC(=O)c2cnccn2)c1	.	-44.5	.	15.2	.	.
CCOC(=O)c1ccc2nc(C)cc(Nc3cccc(C(=O)O)c3)c2c1	i	26.6	i	5.1	26.8*	-24.8*
O=C(c1ccncc1)N(c1ccc2oc(=O)sc2c1)S(=O)(=O)c1ccc(F)cc1	.	-117.7	.	13.3	.	.
Cn1c(-c2cccs2)[n+](C)c2ccccc21	9.79*	19.7	i	1.6	61.8*	-56*
CCOc1cc(/C=C/c2cccc[n+]2C)ccc1O	6.92*	.	i	.	48.4*	-31.4*
c1cnc(N2CCN(c3nc4ccccc4n4cnnc34)CC2)nc1	i	-15.1	i	2.7	.	.
COc1ccc(CN(C(=O)c2cc3ccccc3oc2=O)C2CCCCC2)cc1	.	-82.6	.	6.1	.	.
Cc1cc2cc(CN(CCN3CCOCC3)Cc3nnnn3C(C)(C)C)c(=O)[nH]c2cc1C	.	-18.5	.	8.1	.	.
COCCN1C(=O)C(=O)/C(=C(\O)c2cccc(OC)c2)C1c1cccnc1 (stereo unspecified)	.	-11.1	.	10.6	.	.
O=C(Nc1ccc2nc(-c3ccco3)[nH]c2c1)c1ccccc1	.	-120.6	.	17.4	.	.
SMILES	CHT allo act	EP2 mod	CHT inh	PGE2 EP2 inh	CHT act confirm	HEK293 MP dye
CN1CCc2c(sc3nc(SCC(N)=O)n(-c4ccc(Cl)cc4)c(=O)c23)C1	6.85*	.	i	.	46.4*	-34.4*
CC(C)(C)NS(=O)(=O)c1ccc(NC(=O)Cc2ccccc2[N+](=O)[O-])cc1	i	-4.9	i	7.1	.	.
CN(C)c1ccc(/C=C/c2cc[n+](C)cc2)cc1	6.46*	-26.3	i	17.3	33.6*	i
Fc1ccc(-c2cn(-c3ccccc3)c3[n+]2CCS3)cc1	i	5.2	i	14.9	51.5*	-41.8*
Oc1cccc(/C=N/N2CCN(C3c4ccccc4-c4ccccc43)CC2)c1	i	31.8	i	11.1	.	.
O=C1NC2(CCN(C(=O)CCn3cnc4ccccc43)CC2)Oc2ccccc21	.	-25.3	.	1.1	.	.
CCc1[nH]n2c(=O)c(Cl)c(C)nc2c1-c1ccc(OC)cc1	.	-5.7	.	2.5	.	.
CC(C)C(=O)N1CCN(c2ccccc2NC(=O)c2ccc(C#N)cc2F)CC1	7.66*	26.3	i	4.9	54.4*	i
Cc1cc(=O)n2nc(-c3ccc(C(F)(F)F)cc3)sc2n1	6.83*	0.2	i	11.5	42.3*	-34.6*
Cc1cc(C)c(C#N)c(SCc2cn3c(C)cccc3n2)n1	i	-20.4	i	3.5	56.5*	-41.6*
Cc1cc(NC(=O)CSc2nnnn2-c2ccc3c(c2)OCCO3)no1	.	-58.6	.	12.7	.	.
CN1CCN(C(c2cc3cc4c(cc3[nH]c2=O)OCO4)c2nnnn2C2CCCC2)CC1 (stereo unspecified)	.	-6.4	.	25.8	.	.
CC1CCN(c2nc3c(c(=O)n(C)c(=O)n3C)n2Cc2ccccc2)CC1	6.61*	41.8	i	3.2	7.1	i
Cn1c(Cc2ccccc2)nc2cc(N)ccc21	.	-28.6	.	12.8	.	.
Cc1nn2c(NCCN(C)C)c3c(nc2c1-c1ccc(F)cc1)CCC3	.	-55.2	.	.	.	.
COc1ccccc1C1(NC(=O)c2cnn3cccnc23)CCCC1	.	-14.7	.	9.6	.	.
CCCCCC[N+](C)(C)CCSSCC[N+](C)(C)CCCCCC	i	8.6	i	9.2	38.0*	-45.8*
COc1cccc2c(=O)c3c(cnn3C)n(C)c12	10.1*	-61.3	i	11.6	50.8*	-54.8*
Cc1ccc(S(=O)(=O)Nc2ccc(O)c(Sc3ncn[nH]3)c2)cc1	i	-53.6	i	9.2	.	.
Cc1sc(NC(=O)c2ccccc2)c(C(=O)NCCN(C)C)c1C	i	-21.1	i	6.4	36.7*	-57.3*
NCCCCCC(=O)Nc1ccncc1	i	10.4	i	10.7	17.8*	-35*
O=c1oc2ccc3ccccc3c2cc1-c1nnc(-c2cccc(F)c2)o1	.	24.2	.	9.7	.	.
Cc1cc(C2(c3ccc(O)c(C)c3)OC(=O)c3ccccc32)ccc1O	i	60.3	i	9.2	.	.
CC(=O)N1CCN(c2ccnc3cc(Cl)ccc23)CC1	8.58*	7.1	i	7.0	65.3*	-67.1*
Cc1cccc2c(=O)cc(C)n(CC(N)=O)c12	10.9*	-4.8	i	7.6	67.5*	-78*
